Screening data as filed in PubChem.
Shown are actives, neighbours in structure and some others; about 4.9% of the full set was active somewhere.
Mdm2 MdmX PPI: disrupts the human Mdm2-MdmX interaction. 3% of 330,000 active. SaOS-2 split-luciferase Mdm2/MdmX complementation, luminescence. inhibition, % at 8 µM. AID 485346;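 active means inhibition of at least 50% at 8 µM in the primary screen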
Target sequence (O15151 whole entry, looked up): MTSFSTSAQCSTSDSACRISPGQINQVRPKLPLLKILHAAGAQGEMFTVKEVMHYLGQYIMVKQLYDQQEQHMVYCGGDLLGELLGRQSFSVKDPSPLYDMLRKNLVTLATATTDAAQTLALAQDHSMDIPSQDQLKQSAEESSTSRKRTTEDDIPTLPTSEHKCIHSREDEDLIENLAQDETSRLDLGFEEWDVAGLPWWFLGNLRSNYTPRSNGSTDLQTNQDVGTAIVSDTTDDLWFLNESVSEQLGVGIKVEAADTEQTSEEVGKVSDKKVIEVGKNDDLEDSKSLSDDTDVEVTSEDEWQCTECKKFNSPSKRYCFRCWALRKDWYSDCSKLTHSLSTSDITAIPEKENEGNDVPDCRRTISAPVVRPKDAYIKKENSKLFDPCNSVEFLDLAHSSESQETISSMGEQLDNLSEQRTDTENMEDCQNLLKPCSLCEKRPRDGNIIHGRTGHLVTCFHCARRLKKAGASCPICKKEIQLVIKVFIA
Target sequence (Q00987 whole entry, looked up): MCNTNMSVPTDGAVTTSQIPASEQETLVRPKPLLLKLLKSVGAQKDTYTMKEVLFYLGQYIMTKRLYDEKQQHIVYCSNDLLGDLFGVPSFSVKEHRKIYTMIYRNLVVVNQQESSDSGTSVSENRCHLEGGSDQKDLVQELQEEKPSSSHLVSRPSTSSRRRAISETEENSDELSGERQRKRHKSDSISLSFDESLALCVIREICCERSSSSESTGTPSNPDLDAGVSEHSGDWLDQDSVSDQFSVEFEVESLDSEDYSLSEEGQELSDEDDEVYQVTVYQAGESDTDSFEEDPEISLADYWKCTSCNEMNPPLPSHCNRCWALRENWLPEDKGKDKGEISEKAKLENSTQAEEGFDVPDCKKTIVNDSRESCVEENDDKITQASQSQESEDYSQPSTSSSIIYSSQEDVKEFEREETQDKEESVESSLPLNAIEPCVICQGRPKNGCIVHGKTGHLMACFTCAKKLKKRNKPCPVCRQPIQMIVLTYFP
CSC inhib: blocks cancer stem cells. AID 2717. cancer stem cell-like cells viability, luminescence. inhibition, % at 7.5 µM. 1.1% of 300,000 active; in the data active means inhibition above about 75%; tested in HMLE shEcad cells
Beta apoptosis: beta cell apoptosis inhibition | INS-1E cytokine-induced death, ATP luminescence, 48 h; percent of positive-control rescue, neutral wells zero | protection from apoptosis, % (concentration not given with the values) | 0.8% of 300,000 active | AID 435005;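 active means Every replicate reaches about 75%, or at least half do and their mean reaches it too, limit read from the data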;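 further: 0% = cytokine-treated negative control wells and 100% = positive control rescue; higher means more ATP so stronger rescue from cytokine killing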
Calb FLC: C. albicans growth modulation with fluconazole; C. albicans CaCi-2 (fluconazole-resistant clinical isolate) + fluconazole, Alamar Blue growth, 48 h; growth inhibition, % (concentration not given with the values); 0.57% of 300,000 active;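 active means growth inhibition above about 58% in most replicates, limit read from the data, passing the limit was not always enough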;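 further: all wells also contain fluconazole at 8 µg/ml as a sub-toxic cotreatment; 0% = median of DMSO wells and 100% = median of geldanamycin control wells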
PP5 primary: inhibitors of human protein phosphatase 5 (PP5); 0.18% of 320,000 active; P53041; inhibition, % at 6.7 µM; purified PP5c, OMFP substrate fluorescence; AID 1987;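 active means inhibition above the campaign's mean inhibition across all tested compounds plus 3 SD, cut at about 9.5% in these data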;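 further: 0% = DMSO only and 100% = 100 µM cantharidin control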
PP1 counter: blocks human PP1-alpha phosphatase, a PP5 counter-screen; purified PP1alpha, OMFP fluorescence; inhibition, % at 6.7 µM; 0.9% of 320,000 active;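 active means inhibition above the mean inhibition of all tested compounds plus 3 SD, computed separately for each screening campaign, cut at about 15% in these data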
Mdm2 MdmX conf: human Mdm2/MdmX binding inhibition, confirmed. inhibition, % at 8 µM. shares compounds with Mdm2 MdmX PPI. luminescent assay. 55% of 10,000 active; in the data active means inhibition above about 40%
Full FLuc ctr: counter-screen for Mdm2/MdmX inhibitors: full-length luciferase | shares compounds with Mdm2 MdmX PPI | SaOS-2 full-length luciferase counterscreen, luminescence | inhibition, % at 8 µM | 77% of 6,200 active | AID 504607;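 active means mean inhibition at 8 µM reaching about 37%, which flags the compound as non-specific, limit read from the data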;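 further: p53-null SaOS-2 cells with luciferase driven by a doxycycline-inducible promoter; compound on cells about two nights before reading with doxycycline added after day one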
Numbers without * were called inactive; u = inconclusive; x = not tested or not shown; + = active, no number.

SMILES | Mdm2 MdmX PPI | CSC inhib | Beta apoptosis | Calb FLC | PP5 primary | PP1 counter | Mdm2 MdmX conf | Full FLuc ctr
CC(=O)Nc1ccc2c(c1)n(C)c(=O)n2C | 66* | -1 | -3 | 13 | 1 | -2 | 10 | x
CCCCC(=O)NC(c1ccco1)c1cc(Cl)c2cccnc2c1O (stereo not drawn) | 63* | 102* | 104* | 112* | -4 | 13 | 56* | 29
Cc1c(C)n(CCN(C)C)c2ncnc(NCc3ccccc3)c12 | 3 | -2 | -8 | 4 | 0 | -4 | x | x
COC(=O)[C@@H]1C[C@@]2(O)[C@H](O)[C@H](O)[C@H](O)C[C@H]2N1Cc1ccc(-c2ccccc2)cc1 | -7 | 2 | -2 | -12 | 5 | 2 | x | x
CCCCNc1cc(C)nc(NCc2ccccc2)n1 | 67* | 38 | 104* | -4 | -1 | 1 | 60* | 39*
C[C@@]12C(=O)Nc3cc(Cl)ccc3C(=O)N1[C@H]1c3cc(Br)ccc3OC[C@@H]1[C@@H]2c1ccccc1 | 67* | -4 | 23 | x | 3 | 9 | 72* | 31
CC(=O)c1ccc(S(=O)(=O)N2CCC3(CC2)CC(=O)c2ccccc2O3)cc1 | 18 | -1 | 3 | -2 | 1 | -4 | x | x
Cc1nc2c(c(C)nn2-c2ccccc2)c(C)c1CCC(=O)Nc1ccc(CN2CCCC2)cc1 | 64* | 19 | 24 | 4 | 1 | 0 | 35 | 53*
O=C(NNC(=O)C1CCN(S(=O)(=O)c2ccccc2)CC1)c1ccccc1O | 15 | 34 | 45 | -13 | 0 | -3 | x | x
NS(=O)(=O)c1ccc(NC(=O)c2cccc(Cl)c2)cc1 | 13 | 9 | -2 | 8 | 0 | -2 | x | x
CCC(O)CNC(=O)NC(=C(Cl)Cl)c1ccc(C)c(F)c1 (stereo not drawn) | 77* | 14 | -4 | u | -1 | -3 | 36 | 38*
COc1ccccc1CCNC(=O)C(=O)NCC1OCCN1S(=O)(=O)c1ccc([N+](=O)[O-])cc1 (stereo not drawn) | 43 | -1 | 36 | -7 | 0 | 3 | x | x
COc1ccc(OCC(=O)Nc2ccc3oc(-c4ccncc4)nc3c2)cc1 | -5 | -1 | -9 | 37 | 3 | 3 | x | x
CC1=Nc2cc(C(=O)O)ccc2Sc2c(C)ccc(C)c21 | 6 | 16 | 0 | 5 | 1 | 4 | x | x
COc1ccc(NC(=O)CN(C)C(=O)c2c(C)nn(Cc3ccc(C)cc3)c2Cl)cc1 | 6 | -5 | 7 | x | 2 | 0 | x | x
O=C(Nc1nc2ccccc2s1)c1cnccn1 | -2 | 19 | 18 | 22 | 1 | -2 | x | x
COC(=O)c1ccc2c(c1)NC(=O)C1CCCN21 (stereo not drawn) | 25 | -4 | -1 | 1 | 0 | 1 | x | x
Cc1cc(C(=O)Nc2ccc(Cl)cc2)c(C)n1-c1ccccc1 | 89* | 46 | x | 1 | -1 | 0 | 89* | 31
Cc1ccc(S(=O)(=O)NCc2cccnc2)cc1 | 4 | 1 | -2 | 0 | 3 | -2 | x | x
Cc1sc(NC(=O)Cc2ccc3c(c2)OCO3)nc1-c1ccc2c(c1)CCN2C(=O)c1ccccc1F | 54* | 9 | 15 | -2 | -1 | 9 | 31 | x
O=C(Nc1ccncc1)c1ccccc1F | 51* | -2 | 1 | -1 | -4 | -3 | 31 | x
COc1cc(OC)cc(C(=O)Nc2nc(CC(=O)NCc3ccc(F)cc3)cs2)c1 | 70* | 46 | 12 | 1 | -1 | -5 | 65* | 58*
CCn1c2ccccc2c2cnc(N=CN(C)C)c(C#N)c21 | 76* | -7 | -17 | 25 | 2 | 0 | 87* | 20
CCN(CC)c1ccc(N)cc1 | 80* | 23 | 108* | x | 1 | 3 | 15 | x
CC(=O)Nc1cccc(Oc2ncnc3scc(-c4ccc(C)cc4)c23)c1 | 11 | -4 | 10 | 12 | 5 | -5 | x | x
SMILES | Mdm2 MdmX PPI | CSC inhib | Beta apoptosis | Calb FLC | PP5 primary | PP1 counter | Mdm2 MdmX conf | Full FLuc ctr
Cc1sc(NC(=O)c2ccco2)c(C(c2ccc(F)cc2)N2CCN(C)CC2)c1C (stereo not drawn) | 54* | -1 | -5 | 7 | 1 | 5 | 36 | 74*
COc1ccccc1NS(=O)(=O)c1cc([N+](=O)[O-])ccc1N/N=C/c1c[nH]c2ccccc12 | 72* | 68 | 5 | 0 | 8 | 3 | 25 | x
COc1ccc(NC(C)=O)cc1S(=O)(=O)NCCc1ccccn1 | -1 | x | -3 | x | 0 | -3 | x | x
CCOC(=O)Cc1csc(Nc2ccc(Cl)cc2)n1 | 31 | -10 | -2 | -35 | 2 | 3 | x | x
NC(=S)N1OC[C@@H]2COc3ccc4ccccc4c3[C@@H]21 | 69* | 21 | -6 | -8 | 1 | 7 | 53* | 46*
Cc1cc(Cl)ccc1C(=O)C1CCCN(C(=O)c2cnsn2)C1 (stereo not drawn) | 6 | -4 | -3 | 11 | 2 | 6 | x | x
CCOC(=O)Cc1nnc2c(Nc3ccc(Cl)cc3)nc3nonc3n12 | 92* | 56 | 27 | -9 | 1 | 2 | 40* | 44*
CN(C)CCCNC(=O)/C(=C\c1ccc(-c2ccc(Br)cc2)o1)NC(=O)c1ccccc1 | 100* | 14 | 12 | -1 | 4 | 2 | 52* | 29
c1csc(C2=Nn3c(nnc3-c3ccncc3)SC2)c1 | 75* | x | -24 | 0 | -2 | -5 | 80* | 51*
COc1cc(-c2cc(C(=O)Nc3ccc(C)c(S(=O)(=O)N4CCOCC4)c3)c3ccccc3n2)cc(OC)c1OC | 52* | 15 | -20 | x | x | x | 39 | 73*
CC1CCCCN1CCCNC(=O)CN1C(=O)c2cccnc2Oc2ccc(Cl)cc21 (stereo not drawn) | 6 | 1 | 4 | -3 | -6 | -7 | x | x
CN(C)Cc1ccc(-c2nc3cccc4c3n2CCNC4=O)cc1 | 58* | 0 | 1 | -2 | 2 | 0 | 34 | 71*
Cn1c(=O)c2c(ncn2CCOc2cccc(Br)c2)n(C)c1=O | 10 | 28 | 2 | -1 | 0 | 0 | x | x
O=c1cc(-c2ccccc2)nc(SCCOc2ccccc2Cl)[nH]1 | 27 | -2 | -6 | -2 | 2 | -2 | x | x
C=C(C)COc1ccc(-c2n[nH]c(C)c2-c2ccc(OC)cc2)c(O)c1 | 61* | + | 29 | -3 | 4 | 3 | 49* | 71*
Cc1ccc(S(=O)(=O)NCCC(=O)NC2CC2)cc1 | -9 | -7 | 2 | 5 | 0 | 7 | x | x
CNC(=O)c1c(NC(=O)c2ccc(S(=O)(=O)N(C)c3ccccc3)cc2)sc2c1CCN(C(C)C)C2 | 9 | 42 | -4 | -3 | 4 | -6 | x | x
Cc1ccc(-c2cc(-c3ccc4c(c3)OCO4)c(C#N)c(N)n2)o1 | 57* | 2 | -7 | 26 | 2 | 2 | 27 | x
CCC/C(C#Cc1ccc(N(C)C)cc1)=C1/c2ccccc2C(=O)N1c1ccccc1 | 51* | 42 | 48 | x | x | x | 8 | x
